According to PubChem BioAssay AID1159580 (chemical genetic matrix, 2015):
About 2,000 (36%) of roughly 5,500 compounds were called active. About 18% were inconclusive and are not listed. Rule as the data show it: active = normalized growth mostly below about 0.91 (no sharp cut-off); inconclusive = no clear call, values can overlap the other calls; inactive = mostly above about 0.92. Some of the results follow.

Assay: chemical genetic growth profiling, strain panel (AID 1159580);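 also: tested at 20 µM; growth read once vehicle control cultures reached saturation at 30 °C; 1 = growth at the plate median or of vehicle wells; lower values mean less growth of the strain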
Settings: growth OD

Measured: normalized growth

CN(C)CCN(Cc1ccccc1)c1ccccn1
inactive: S. cerevisiae deletion strains, locus YJR075W, strain HOC1, active compounds read low 1.01 | S. cerevisiae deletion strains, locus YKL009W, strain mrt4, active compounds read low 0.993 | S. cerevisiae deletion strains, locus YKL068W, active compounds read low 0.969 | S. cerevisiae deletion strains, locus YKL085W, strain MDH1 (second series), active compounds read low 0.978 | S. cerevisiae deletion strains, locus YKL085W, strain MDH1, active compounds read low 0.978 | S. cerevisiae deletion strains, locus YKL160W, strain elf1, active compounds read low 1.03 | S. cerevisiae deletion strains, locus YKL190W, strain CNB1, active compounds read low 0.983 | S. cerevisiae deletion strains, locus YKR001C, strain vps1, active compounds read low 0.994 | S. cerevisiae deletion strains, locus YKR026C, strain gcn3, active compounds read low 1 | S. cerevisiae deletion strains, locus YKR091W, strain srl3, active compounds read low 1.01 | S. cerevisiae deletion strains, locus YLL001W, strain dnm1, active compounds read low 1.04 | S. cerevisiae deletion strains, locus YLL026W, active compounds read low 1.02 | S. cerevisiae deletion strains, locus YLL041C, strain sdh2, active compounds read low 1.01 | S. cerevisiae deletion strains, locus YLR027C, strain aat2, active compounds read low 1.01 | S. cerevisiae deletion strains, locus YLR039C, strain RIC1, active compounds read low 0.966 | S. cerevisiae deletion strains, locus YLR058C, strain SHM2, active compounds read low 0.999 | S. cerevisiae deletion strains, locus YLR102C, strain apc9, active compounds read low 0.986 | S. cerevisiae deletion strains, locus YLR113W, strain HOG1, active compounds read low 0.909 | S. cerevisiae deletion strains, locus YLR221C, strain rsa3, active compounds read low 0.988 | S. cerevisiae deletion strains, locus YLR258W, strain gsy2, active compounds read low 1.01 | S. cerevisiae deletion strains, locus YLR262C, strain YPT6 (second series), active compounds read low 1.02 | S. cerevisiae deletion strains, locus YLR262C, strain YPT6, active compounds read low 1.01 | S. cerevisiae deletion strains, locus YLR268W, strain sec22, active compounds read low 0.985 | S. cerevisiae deletion strains, locus YLR320W, strain mms22, active compounds read low 1.01 | S. cerevisiae deletion strains, locus YLR330W, strain CHS5, active compounds read low 0.999 | S. cerevisiae deletion strains, locus YLR342W, strain FKS1 (second series), active compounds read low 1.04 | S. cerevisiae deletion strains, locus YLR342W, strain FKS1, active compounds read low 1.02 | S. cerevisiae deletion strains, locus YLR357W, strain rsc2, active compounds read low 1.03 | S. cerevisiae deletion strains, locus YLR370C, strain arc18, active compounds read low 1.03 | S. cerevisiae deletion strains, locus YLR371W, strain rom2, active compounds read low 0.976 | S. cerevisiae deletion strains, locus YLR384C, strain iki3, active compounds read low 1.01 | S. cerevisiae deletion strains, locus YLR418C, strain cdc73, active compounds read low 1.02 | S. cerevisiae deletion strains, locus YML016C, strain PPZ1, active compounds read low 1.01 | S. cerevisiae deletion strains, locus YML032C, strain rad52, active compounds read low 0.978 | S. cerevisiae deletion strains, locus YML120C, strain ndi1, active compounds read low 1.02 | S. cerevisiae deletion strains, locus YML124C, strain tub3, active compounds read low 0.988 | S. cerevisiae deletion strains, locus YMR058W, strain fet3, active compounds read low 1.02 | S. cerevisiae deletion strains, locus YMR078C, strain ctf18, active compounds read low 0.988 | S. cerevisiae deletion strains, locus YMR125W, strain sto1, active compounds read low 1.02 | S. cerevisiae deletion strains, locus YMR129W, active compounds read low 1 | S. cerevisiae deletion strains, locus YMR205C, strain PFK2, active compounds read low 1.04 | S. cerevisiae deletion strains, locus YMR223W, strain ubp8, active compounds read low 1.02 | S. cerevisiae deletion strains, locus YMR231W, strain pep5, active compounds read low 1 | S. cerevisiae deletion strains, locus YMR263W, strain SAP30, active compounds read low 0.976 | S. cerevisiae deletion strains, locus YMR307W, strain GAS1, active compounds read low 1.06 | S. cerevisiae deletion strains, locus YNL067W, strain RPL9B, active compounds read low 0.985 | S. cerevisiae deletion strains, locus YNL071W, strain lat1, active compounds read low 1.01 | S. cerevisiae deletion strains, locus YNL128W, strain TEP1, active compounds read low 0.987 | S. cerevisiae deletion strains, locus YNL153C, strain GIM3, active compounds read low 0.995 | S. cerevisiae deletion strains, locus YNL183C, strain NPR1, active compounds read low 0.942 | S. cerevisiae deletion strains, locus YNL209W, strain ssb2, active compounds read low 1 | S. cerevisiae deletion strains, locus YNL233W, strain BNI4, active compounds read low 1.01 | S. cerevisiae deletion strains, locus YNL248C, strain rpa49, active compounds read low 1 | S. cerevisiae deletion strains, locus YNL250W, strain rad50, active compounds read low 0.96 | S. cerevisiae deletion strains, locus YNL271C, strain bni1, active compounds read low 0.953 | S. cerevisiae deletion strains, locus YNL298W, strain CLA4, active compounds read low 0.994 | S. cerevisiae deletion strains, locus YNL307C, strain MCK1, active compounds read low 0.989 | S. cerevisiae deletion strains, locus YNL322C, strain KRE1 (second series), active compounds read low 1.02 | S. cerevisiae deletion strains, locus YNL322C, strain KRE1, active compounds read low 0.987 | S. cerevisiae deletion strains, locus YNR049C, strain mso1, active compounds read low 1.02 | S. cerevisiae deletion strains, locus YNR052C, strain pop2, active compounds read low 0.986 | S. cerevisiae deletion strains, locus YOL006C, strain TOP1, active compounds read low 1 | S. cerevisiae deletion strains, locus YOL012C, strain htz1 1.43 | S. cerevisiae deletion strains, locus YOL147C, strain pex11, active compounds read low 0.978 | S. cerevisiae deletion strains, locus YOR001W, strain rrp6, active compounds read low 1.04 | S. cerevisiae deletion strains, locus YOR061W, strain CKA2, active compounds read low 0.996 | S. cerevisiae deletion strains, locus YOR069W, strain VPS5, active compounds read low 1 | S. cerevisiae deletion strains, locus YOR070C, strain gyp1, active compounds read low 0.999 | S. cerevisiae deletion strains, locus YOR080W, strain dia2, active compounds read low 1.02 | S. cerevisiae deletion strains, locus YOR083W, strain WHI5, active compounds read low 1.01 | S. cerevisiae deletion strains, locus YOR106W, strain vam3, active compounds read low 1.05 | S. cerevisiae deletion strains, locus YOR136W, strain idh2, active compounds read low 0.997 | S. cerevisiae deletion strains, locus YOR144C, strain elg1, active compounds read low 0.98 | S. cerevisiae deletion strains, locus YOR184W, strain ser1, active compounds read low 1 | S. cerevisiae deletion strains, locus YOR231W, strain MKK1, active compounds read low 0.959 | S. cerevisiae deletion strains, locus YOR265W, strain rbl2, active compounds read low 1 | S. cerevisiae deletion strains, locus YOR270C, strain vph1, active compounds read low 1.02 | S. cerevisiae deletion strains, locus YOR290C, strain snf2, active compounds read low 0.985 | S. cerevisiae deletion strains, locus YOR316C, strain cot1, active compounds read low 0.991 | S. cerevisiae deletion strains, locus YPL051W, strain arl3, active compounds read low 1.02 | S. cerevisiae deletion strains, locus YPL055C, strain LGE1, active compounds read low 1.04 | S. cerevisiae deletion strains, locus YPL078C, strain atp4, active compounds read low 1.04 | S. cerevisiae deletion strains, locus YPL106C, strain sse1, active compounds read low 1.02 | S. cerevisiae deletion strains, locus YPL240C, strain hsp82, active compounds read low 1.01 | S. cerevisiae deletion strains, locus YPL241C, strain CIN2, active compounds read low 0.992 | S. cerevisiae deletion strains, locus YPL256C, strain CLN2, active compounds read low 0.974 | S. cerevisiae deletion strains, locus YPR119W, strain clb2, active compounds read low 0.988 | S. cerevisiae deletion strains, locus YPR141C, strain kar3, active compounds read low 0.965 | S. cerevisiae deletion strains, locus YPR163C, strain tif3, active compounds read low 0.982 | S. cerevisiae deletion strains, locus YPR167C, strain met16, active compounds read low 0.973 | S. cerevisiae deletion strains, strain wtn01, active compounds read low 0.989 | S. cerevisiae strains, strain wild type, active compounds read low 0.999
